Bioassay records from PubChem.
An excerpt weighted towards active compounds, which were near 2.4% of everything screened.
Pol eta inh-1 = inhibitors of human DNA polymerase eta | Potency, µM (titrated, usually from 114 µM), most hits filed as inhibitors | recombinant Pol eta, fluorescent DNA replication assay | 390,000 compounds, 1.2% hits | Q9Y253
Target sequence (Q9Y253 whole entry, looked up): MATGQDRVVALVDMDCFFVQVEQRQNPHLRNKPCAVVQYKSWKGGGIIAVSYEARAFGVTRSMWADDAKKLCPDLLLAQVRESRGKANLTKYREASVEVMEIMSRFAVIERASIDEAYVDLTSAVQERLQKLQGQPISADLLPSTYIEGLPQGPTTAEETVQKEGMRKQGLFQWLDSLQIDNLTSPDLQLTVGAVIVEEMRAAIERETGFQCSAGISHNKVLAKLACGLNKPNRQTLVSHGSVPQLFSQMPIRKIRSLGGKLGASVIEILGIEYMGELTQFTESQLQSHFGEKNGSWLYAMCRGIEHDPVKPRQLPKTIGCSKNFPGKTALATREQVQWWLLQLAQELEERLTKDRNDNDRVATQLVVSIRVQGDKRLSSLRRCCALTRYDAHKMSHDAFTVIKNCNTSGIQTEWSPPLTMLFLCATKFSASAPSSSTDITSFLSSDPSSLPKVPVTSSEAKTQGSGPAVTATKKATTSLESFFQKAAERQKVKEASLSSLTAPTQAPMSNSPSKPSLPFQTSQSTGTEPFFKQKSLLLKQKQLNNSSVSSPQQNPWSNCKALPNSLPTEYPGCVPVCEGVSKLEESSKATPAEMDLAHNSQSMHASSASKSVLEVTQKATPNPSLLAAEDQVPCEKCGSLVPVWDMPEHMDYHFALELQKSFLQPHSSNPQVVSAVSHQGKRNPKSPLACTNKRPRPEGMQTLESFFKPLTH
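Fluorescent replication assay: 50 nM final substrate added after a 15 min room-temperature compound preincubation with 10 nM enzyme. Signal taken at 0 min and again at 10 min.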
Pol beta inh = DNA polymerase beta (human) inhibition; Pol beta primer extension/strand displacement, fluorescence kinetic; AID 485314; Potency, µM (titrated, usually from 114 µM), usual class: inhibitors; P06746; 340,000 compounds, 1.3% hits
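Enzyme-only controls used 10 nM Pol beta; buffer lacking enzyme served as negative control. Compound preincubated 15 min, then 50 nM substrate added; 0 and 10 min reads at room temperature.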
APEX1 inh = APE1 (human) endonuclease inhibition; recombinant APE1, TAMRA/BHQ-2 abasic DNA cleavage fluorescence; Potency, µM (doses to about 65.8 µM), actives largely listed as inhibitors; 350,000 compounds, 0.35% hits; note: nearly all actives have a fitted effect of over 55% in size
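Incision of a quenched TAMRA/BHQ-2 THF abasic-site duplex (50 nM) by 0.75 nM APE1, after 15 min compound preincubation, measured as fluorescence increase over three 60 s reads. Values normalized to buffer, DMSO and NSC13755 control wells.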
Pol iota inh = DNA polymerase iota (human) inhibition | Q9UNA4 | Pol iota fluorescent replication assay, 10 min | Potency, µM (series often up to 115 µM), actives largely listed as inhibitors | 390,000 compounds, 1% hits
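Pol iota at 10 nM preincubated 15 min with compounds at room temperature; reaction started with fluorescent substrate, 50 nM final. Fluorescence read kinetically at 0 and 10 min; buffer-only wells as negative control.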
GLS inhibitor = inhibitors of human glutaminase (GLS); AID 624170; GLS enzymatic activity, qHTS titration; Potency, µM (doses to about 45.5 µM), hits mostly inhibitors; 410,000 compounds, 0.21% hits
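Compounds were pin-transferred onto hKGA, after which L-glutamine (1 mM solution) and a detection mix of glutamate oxidase, HRP and Amplex Red were added. Initial and 30 min RT fluorescence reads were collected.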
Pol kappa inh-1 = DNA polymerase kappa (human) inhibition; Potency, µM (top dose mostly 107 µM), hits mostly inhibitors; 400,000 compounds, 0.53% hits; purified Pol kappa, fluorescent DNA synthesis assay, 10 min
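First, compounds were pin-transferred onto 10 nM Pol kappa. After 15 min at room temperature, substrate was added to 50 nM final. Fluorescence was then measured kinetically at 0 and 10 min.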
TbPGK inh = blocks T. brucei phosphoglycerate kinase | TbPGK coupled GAPDH assay, Kinase-Glo luminescence | 500 compounds, 79% hits | shares compounds with Pol kappa inh-1 | Potency, µM (highest dose often 57.5 µM), actives largely listed as inhibitors; note: nearly all actives have a fitted effect of over 65% in size
POLI cherry-pick = Confirm cherry-picked inhibitors of human polymerase iota. AID 720496. 1,500 compounds, 77% hits. Potency, µM, usual class: inhibitors. shares compounds with Pol kappa inh-1. Pol iota primer extension, TAMRA/BHQ fluorescence
Pol kappa inh-2 = confirmation of human DNA polymerase kappa inhibitors; shares compounds with Pol eta inh-1; purified Pol-kappa, fluorescent strand-displacement substrate; Potency, µM, actives largely listed as inhibitors; 920 compounds, 76% hits; AID 720501
Pol eta inh-2 = Pol eta (human) inhibition, cherry-pick confirmation | AID 720502 | 2,600 compounds, 64% hits | Potency, µM, actives largely listed as inhibitors | shares compounds with Pol eta inh-1 | Pol eta primer extension, TAMRA/BHQ fluorescence, 10 min
GLS hit conf = confirmation of human glutaminase inhibitors. AID 624261. Potency, µM (top dose mostly 46.1 µM), actives largely listed as inhibitors. shares compounds with GLS inhibitor. 35 tested, under 10 active. biochemical glutaminase enzyme inhibition assay; calls by dose curve
HRP GOx counter = counter-screen for glutaminase inhibitors: HRP coupled enzyme inhibition; shares compounds with GLS inhibitor; HRP/glutamate oxidase coupled Amplex Red fluorescence counterscreen; activity change, negative = inhibition, % at 46.1 µM; 35 tested, under 10 active; AID 624262
HEK293 tox = counter-screen for glutaminase inhibitors: HEK-293 cytotoxicity. shares compounds with GLS inhibitor. HEK-293 viability, CellTiter-Glo luminescence, 24 h. activity change, negative = cytotoxicity, % at 46.1 µM. 35 tested, under 10 active. AID 624264
Of the large screens only hits and unclear results are named; the others gave an inactive call (follow-up assays come after a bar, where shown); ! = a repeat was not active. Unless noted, calls come from the whole dose curve; as a rule, active = well fitted curve in the direction sought with a large enough effect; inconclusive = small, poorly fitted or top-dose-only effect, or another doubt; inactive = no such curve, though single readings can be large; an effect the other way counts as inactive or inconclusive.

Cc1ccc(NC(=O)c2cccs2)cc1[N+](=O)[O-]	none
COc1cccc(NC(=O)Nc2ccc3snnc3c2)c1	none (no result: APEX1 inh)
CN(C)CCNC(=O)c1cccc2nc3cccc(F)c3nc12	Pol eta inh-1 inconclusive, Pol iota inh 89µM, Pol kappa inh-1 inconclusive (no result: Pol beta inh, APEX1 inh) | POLI cherry-pick 42 | Pol kappa inh-2 17
Cc1ccc(/C=C/c2nc3sc(C(=O)O)c(C)c3c(=O)[nH]2)cc1[N+](=O)[O-]	Pol eta inh-1 40µM, Pol beta inh inconclusive, APEX1 inh 8.4µM, GLS inhibitor inconclusive | POLI cherry-pick 30 | Pol eta inh-2 inconclusive
O=C1C(C=NCc2ccncc2)=C(O)c2ccccc21	none
N#Cc1c(/N=C/c2ccc(-c3ccccc3C(=O)O)o2)sc2c1CCCC2	Pol eta inh-1 28.2µM, Pol beta inh 28.2µM, APEX1 inh inconclusive, Pol iota inh inconclusive | Pol eta inh-2 67.5
O=C(CSc1nc(-c2cccc(Cl)c2)nc2cc(=O)[nH]n12)Nc1ccccc1	Pol eta inh-1 50µM, Pol beta inh 20µM, Pol iota inh inconclusive, GLS inhibitor inconclusive (no result: APEX1 inh) | POLI cherry-pick 60 | Pol eta inh-2 85
CC(=O)Nc1sc2c(c1-c1nc3ccccc3s1)CCCN(C(C)C)C2	none (no result: Pol eta inh-1, Pol beta inh, APEX1 inh, Pol iota inh, GLS inhibitor, Pol kappa inh-1) | POLI cherry-pick 53.2 | Pol kappa inh-2 11.9
O=C(c1cc(Br)c(Br)s1)N1CCOCC1	none (no result: Pol beta inh)
CSc1ccccc1OCc1cc(C(=O)NCCN2CCCc3ccccc32)no1	none
COc1ccc(NS(=O)(=O)c2ccc3c(c2)[C@H]2C=CC[C@H]2[C@@H](c2ccc(C(=O)O)cc2)N3)cc1	Pol eta inh-1 2.8µM, Pol beta inh 20µM, Pol iota inh inconclusive, GLS inhibitor 10µM, Pol kappa inh-1 10µM | TbPGK inh 18µM | POLI cherry-pick 24 | Pol kappa inh-2 2.4 | Pol eta inh-2 9.5 | GLS hit conf 3.3µM | HRP GOx counter inactive | HEK293 tox inactive
O=C1CC(c2ccco2)CC(O)=C1C=Nc1cc(Cl)ccc1O (stereo unspecified)	Pol eta inh-1 35µM, Pol beta inh 20µM, APEX1 inh 7.1µM, Pol iota inh inconclusive, GLS inhibitor inconclusive, Pol kappa inh-1 inconclusive | POLI cherry-pick 42 | Pol eta inh-2 30
Cc1ccc(-c2nnc3c4ccccc4c(C)nn23)cc1NC(=O)CN1CCOCC1	none (no result: Pol eta inh-1, Pol iota inh, GLS inhibitor, Pol kappa inh-1)
Cc1cc2oc(C(=O)Nc3ccc(S(=O)(=O)Nc4onc(C)c4C)cc3)cc(=O)c2cc1Cl	Pol beta inh inconclusive, APEX1 inh inconclusive, Pol iota inh inconclusive
Cc1cc(=O)oc2c3c(ccc12)OC/C3=N/N	Pol eta inh-1 inconclusive, Pol iota inh inconclusive | POLI cherry-pick 42.3 | Pol kappa inh-2 33.6 | Pol eta inh-2 30.1
COc1ccccc1OCCSc1nnc(CNC(=O)c2ccco2)n1C	none
COc1cccc(NC(=S)NC(=O)/C=C/c2ccco2)c1	Pol eta inh-1 44.7µM, Pol beta inh 39.8µM, Pol iota inh 28.2µM, Pol kappa inh-1 inconclusive | Pol kappa inh-2 16.8 | Pol eta inh-2 47.8
O=C1C(c2c(O)[nH]c3ccccc23)=Nc2ccccc21	none
COc1cc2c(cc1OC)C(c1cccs1)N(C(=S)NC(C)C)CC2 (stereo unspecified)	none
CC1=NN(c2ccc(C(=O)O)c(N)c2)C(=O)C1	Pol eta inh-1 22µM, Pol beta inh 10µM, APEX1 inh 2µM, Pol iota inh 1.3µM, GLS inhibitor inconclusive, Pol kappa inh-1 89µM | POLI cherry-pick 60 | Pol eta inh-2 34
CCC(C)NC(=O)Cn1c(=O)n(-c2ccc(OC)cc2)c(=O)c2ccc(C(=O)NCc3ccc(C)cc3)cc21 (stereo unspecified)	APEX1 inh inconclusive
Cc1ccc(C(=O)Nc2nnc(CC(=O)N/N=C/c3ccc(O)c(O)c3)s2)cc1	Pol eta inh-1 3.55µM, Pol beta inh 3.55µM, APEX1 inh 1.89µM, Pol iota inh inconclusive, Pol kappa inh-1 inconclusive | TbPGK inh 4.11µM | POLI cherry-pick 9.47 | Pol eta inh-2 16.9
CC[C@]12c3[nH]c4cc(-c5ccco5)ccc4c3CCN1C(=O)[C@@H](CC(=O)NCC13CC4CC(CC(C4)C1)C3)C[C@@H]2C(=O)N1CCN(C(=O)C2CC2)CC1	none (no result: Pol beta inh)
Cc1ccc(NC(=O)c2cccs2)cc1NC(=O)c1ccc(F)cc1	none
COc1cc(/C=C(/C#N)c2nc3ccccc3[nH]2)ccc1OCc1ccc(C(=O)O)o1	Pol eta inh-1 5.62µM, Pol beta inh inconclusive, GLS inhibitor inconclusive | Pol eta inh-2 47.8
Cc1c(C(=O)O)sc2nc(CSc3ncc(C(F)(F)F)cc3Cl)[nH]c(=O)c12	Pol eta inh-1 31.6µM, Pol beta inh 39.8µM, Pol iota inh inconclusive | POLI cherry-pick inconclusive | Pol eta inh-2 67.5
COc1ccccc1/C=c1\sc2nc(-c3ccccc3OC)nn2c1=O	none
Cc1c(C)n(C(=O)CSc2nc3ccccc3[nH]2)c2ccccc12	Pol eta inh-1 inconclusive, Pol beta inh 8.91µM, APEX1 inh 14.1µM, Pol iota inh inconclusive, Pol kappa inh-1 inconclusive | POLI cherry-pick inconclusive | Pol eta inh-2 37.9
CC(=O)Nc1ccc(S(=O)(=O)N(C)CC(=O)OCC(=O)N2CCN(C(=O)c3ccco3)CC2)cc1	Pol eta inh-1 28µM, Pol iota inh 40µM, Pol kappa inh-1 inconclusive (no result: Pol beta inh) | POLI cherry-pick inconclusive | Pol eta inh-2 76
CN1C/C(=C\c2ccc(N3CCOCC3)cc2)C(=O)/C(=C/c2ccc(N3CCOCC3)cc2)C1	none
Cc1cc[n+](-c2[nH]c(=O)sc2/C=N/N=C(\[O-])c2ccncc2)cc1	Pol eta inh-1 79µM, Pol beta inh inconclusive, Pol iota inh 40µM, Pol kappa inh-1 inconclusive | POLI cherry-pick 53 | Pol eta inh-2 76
O=C(COc1ccccc1F)Nc1nnc(S(=O)(=O)N2CCCCCC2)s1	none (no result: APEX1 inh)
